Data: PubChem BioAssay AID1159580 (chemical genetic matrix, 2015)
Several values for one entry are separate records, joined by “and”; a condition that tells them apart may be missing. Equal values may be shown once. Out of some 5,500 compounds screened, about 2,000 (36%) were called active. About 18% were inconclusive and are not listed. No stated cut-off is given here; in the data, active means normalized growth mostly below about 0.91 (no sharp cut-off); inconclusive means no clear call, values can overlap the other calls; inactive means mostly above about 0.92. The list shows a part of the results.

Assay: chemical genetic growth profiling, strain panel (AID 1159580);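 further: tested at 20 µM; growth read once vehicle control cultures reached saturation at 30 °C; 1 = growth at the plate median or of vehicle wells; lower values mean less growth of the strain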
Details: S. cerevisiae deletion strains, growth OD

Measured: normalized growth

CCCCCC1C(=O)CCC1CC(=O)OC (stereo not given)
active: locus YER110C, active compounds read low 0.898
inactive: locus YAL013W, strain DEP1, active compounds read low 0.988 | locus YAL021C, strain ccr4, active compounds read low 1.04 | locus YAL026C, strain drs2, active compounds read low 0.988 | locus YAL030W, strain snc1, active compounds read low 0.981 | locus YBL061C, strain skt5, active compounds read low 0.984 | locus YBR009C, strain hhf1, active compounds read low 0.972 | locus YBR021W, strain FUR4, active compounds read low 0.921 | locus YBR023C, strain chs3, active compounds read low 0.977 | locus YBR171W, strain sec66, active compounds read low 0.96 | locus YBR229C, strain ROT2, active compounds read low 0.991 | locus YBR231C, strain swc5, active compounds read low 0.978 | locus YBR279W, strain paf1, active compounds read low 0.986 | locus YCL011C, strain gbp2, active compounds read low 0.988 | locus YCL016C, strain dcc1, active compounds read low 0.979 | locus YCL029C, strain bik1, active compounds read low 0.958 | locus YCL061C, strain MRC1, active compounds read low 0.984 | locus YCL069W, strain vba3, active compounds read low 0.986 | locus YCR088W, strain abp1, active compounds read low 0.973 | locus YDL005C, strain med2, active compounds read low 0.97 | locus YDL035C, strain GPR1, active compounds read low 0.974 | locus YDL040C, strain nat1, active compounds read low 0.981 | locus YDL074C, strain BRE1, active compounds read low 0.992 | locus YDL101C, strain DUN1, active compounds read low 1.01 | locus YDL134C, strain PPH21, active compounds read low 1.01 | locus YDL185W, strain tfp1, active compounds read low 0.931 | locus YDL192W, strain arf1, active compounds read low 0.97 | locus YDR001C, strain nth1, active compounds read low 0.984 | locus YDR069C, strain doa4, active compounds read low 0.999 | locus YDR101C, strain arx1, active compounds read low 0.96 | locus YDR137W, strain rgp1, active compounds read low 0.996 | locus YDR150W, strain NUM1, active compounds read low 0.975 | locus YDR159W, strain sac3, active compounds read low 0.969 | locus YDR162C, strain NBP2, active compounds read low 1.03 | locus YDR195W, strain ref2 0.991 | locus YDR297W, strain sur2, active compounds read low 0.978 | locus YDR318W, strain mcm21, active compounds read low 0.961 | locus YDR334W, strain swr1, active compounds read low 0.986 | locus YDR335W, strain msn5, active compounds read low 1.01 | locus YDR388W, active compounds read low 0.954 | locus YDR392W, strain spt3, active compounds read low 0.975 | locus YDR502C, strain sam2, active compounds read low 0.996 | locus YEL003W, strain gim4, active compounds read low 0.987 | locus YEL037C, strain rad23, active compounds read low 0.984 | locus YEL061C, strain CIN8 (second series), active compounds read low 0.989 | locus YEL061C, strain CIN8, active compounds read low 0.991 | locus YER015W, strain faa2, active compounds read low 0.98 | locus YER016W, strain bim1, active compounds read low 0.986 | locus YER111C, strain swi4, active compounds read low 0.982 | locus YER155C, strain BEM2 (second series), active compounds read low 0.95 | locus YER155C, strain BEM2, active compounds read low 0.952 | locus YER167W, strain BCK2, active compounds read low 0.97 | locus YFR010W, strain ubp6, active compounds read low 0.987 | locus YGL078C, strain dbp3, active compounds read low 0.966 | locus YGL086W, strain mad1, active compounds read low 1.01 | locus YGL167C, strain pmr1, active compounds read low 0.96 | locus YGL173C, strain kem1, active compounds read low 0.967 | locus YGL227W, strain vid30, active compounds read low 0.963 | locus YGL240W, strain doc1, active compounds read low 0.994 | locus YGL248W, strain PDE1, active compounds read low 1.04 | locus YGL253W, strain hxk2, active compounds read low 0.981 | locus YGR078C, strain PAC10, active compounds read low 1.04 | locus YGR135W, strain pre9, active compounds read low 0.963 | locus YGR229C, strain SMI1, active compounds read low 1.02 | locus YGR252W, strain gcn5, active compounds read low 1.1 | locus YHR013C, strain ard1, active compounds read low 1 | locus YHR027C, strain rpn1, active compounds read low 0.992 | locus YHR030C, strain SLT2, active compounds read low 0.979 and 0.975 | locus YHR079C, strain IRE1 (second series), active compounds read low 0.957 | locus YHR079C, strain IRE1, active compounds read low 0.975 | locus YHR094C, strain hxt1, active compounds read low 0.986 | locus YHR129C, strain ARP1, active compounds read low 0.993 | locus YHR142W, strain chs7, active compounds read low 0.987 | locus YHR200W, strain rpn10, active compounds read low 0.981 | locus YIL066C, strain RNR3, active compounds read low 1 | locus YIL073C, strain SPO22, active compounds read low 0.952 | locus YIL125W, strain kgd1, active compounds read low 0.961 | locus YIR030C, strain dcg1, active compounds read low 0.948 | locus YJL092W, strain hpr5, active compounds read low 0.975 | locus YJL095W, strain BCK1 (second series), active compounds read low 0.983 | locus YJL095W, strain BCK1, active compounds read low 1.06 and 0.982 | locus YJL115W, strain asf1, active compounds read low 0.966 | locus YJL129C, strain trk1, active compounds read low 1 | locus YJL134W, strain LCB3, active compounds read low 0.967 | locus YJL154C, strain vps35, active compounds read low 0.976 | locus YJL164C, strain tpk1, active compounds read low 0.992 | locus YJL166W, strain qcr8, active compounds read low 0.978 | locus YJL168C, strain set2, active compounds read low 0.951 | locus YJL187C, strain SWE1 (second series), active compounds read low 1.03 | locus YJL187C, strain SWE1, active compounds read low 0.977
